Source: PubChem BioAssay AID1578 (Sanford-Burnham Center for Chemical Genomics, 2009)
The whole screen tested about 290,000 compounds, of which about 3,000 (1%) were called active. This is one part of a sample in which actives are shown more often than they occur. No stated cut-off is given here; in the data, active means inhibition mostly above about 36% (no sharp cut-off); inactive means mostly below about 34%.

Assay: NOD1 signaling inhibitors, primary screen, cell-based, luminescence, uHTS (AID 1578);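 further: HEK-293T reporter cells stimulated with the NOD1 agonist gamma-tri-DAP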
Conditions: NOD1-driven NF-kB luciferase reporter cells, at 4 µM, stronger effect = higher value

inhibition, inactive:
c1cn(CCCNc2ncnc3sc4c(c23)CCC4)cn1 29.2%
COc1ccc(C(=O)Oc2ccc(N(C)S(=O)(=O)c3ccccc3)cc2)cc1[N+](=O)[O-] 8.9%
CC1CN(c2nc3c(c(=O)n(C)c(=O)n3C)n2Cc2c(F)cccc2Cl)CC(C)O1 (stereo not given) -14.7%
Cc1nnc(NC(=O)CN2CCN(Cc3ccccc3Cl)CC2)s1 -8.9%
COc1ccc(OC)c(CCNC(=O)c2ccccc2NC(=O)C2=C(C)OCCS2)c1 -12.2%
CCC(O)(CC)C(=O)NN(C(=O)CCl)c1ccccc1 -63.3%
COC(CN(C(=O)CCl)C(C(=O)NC1CCCCC1)c1ccc(C)cc1)OC (stereo not given) 68.9%
O=C(Cc1cccs1)NCCSc1c(-c2ccc(Cl)cc2)[nH]c2ccccc12 30.7%
Cc1sc(NC(=O)c2ccccc2)c(C(=O)c2ccccc2)c1C 14.5%
O=C(O)c1cccc(NC(=O)c2cc(NC(=O)c3ccccc3)cc(NC(=O)c3ccccc3)c2)c1 12.6%
C/C(=N\N(c1ccccc1)c1ccccc1)c1ccco1 -19.4%
Cc1cccc(OCc2nnc(SCc3nc4ccccc4c(=O)[nH]3)o2)c1 -16.2%
N#C/C(=C(/O)c1ccc(Cl)cc1)c1nc2ccccc2[nH]1 3.5%
Cc1ccc(-c2nc(N3CCOCC3)sc2C(=O)N2CCOCC2)cc1 -12.2%
CC(=O)N1[C@H](Cc2ccccc2)C=C[C@]1(C)C(=O)NCc1ccccn1 -2.7%
COCCSc1nnc(NC(=O)Cc2ccc(OC)cc2)s1 -20.4%
Cc1nc2cc(NC(=O)c3ccc(Br)s3)ccc2s1 -42.5%
CSC1=C(C#N)C(=O)NC(c2ccccc2O)S1 (stereo not given) -3.8%
O=C(CSc1nccn1Cc1ccccc1)NC1CCCC1 12.2%
CC(C)(C)C(=O)NC(CC(=O)O)c1ccccc1 (stereo not given) -18.6%
Cc1cccc(NS(=O)(=O)c2cccc(C(=O)Nc3cccc(C(=O)O)c3)c2)c1 -23.8%
CCn1cc(C(=O)NCc2ccccc2)c(=O)c2cc(F)c(N3CCN(C(=O)c4ccco4)CC3)cc21 46.3%
CSc1ccccc1C(=O)Nc1nc2ccccc2[nH]1 -46.1%
CC[C@@H]1CC=C[C@H]2[C@H]1C(=O)N(Cc1ccccc1)[C@H]2c1ccc(C(F)(F)F)cc1 -2.1%
Cn1c(CNC(=O)CCNC(=O)c2cccc(F)c2)cc(=O)n(C)c1=O -2.9%
CCCCCc1cc(=O)oc2c(C(CCN3CCCCC3)c3ccc4c(c3)OCO4)c(OC)cc(OC)c12 (stereo not given) 2.9%
O=C(c1ccncc1)N1CCc2ccccc2C1 -32.9%
O=C(NN1CCOCC1)c1ccc(Cl)cc1[N+](=O)[O-] -11.4%
CC(C)(C)C(=O)NC1=NN(c2c(Cl)cc(Cl)cc2Cl)C(=O)C1 -19.7%
Cc1cccc(-c2nnc(SCC(=O)NC3CC3)n2C)c1 -27.5%
COc1c(Cl)cc(Cl)cc1C(=O)Nc1ccc(NC(C)=O)cc1 -17.9%
Cc1ccc(-c2nc(NCC3CCCO3)sc2C)cc1 (stereo not given) -53.2%
CCN(CC(=O)NC1CCS(=O)(=O)C1)S(=O)(=O)c1ccc(C)cc1C (stereo not given) -12%
N#C/C(=C(/O)COC(=O)c1ccc(Cl)c(S(=O)(=O)N2CCOCC2)c1)c1nc2ccccc2[nH]1 17.7%
CC(C)(C)c1ccc(OCCNC(=S)NC(=O)c2cccnc2)cc1 -17.1%
CCOc1ccc(NC(=O)C2CCCN(S(=O)(=O)c3ccc4c(c3)CC(C)N4C(C)=O)C2)cc1 (stereo not given) -4%
COc1ccc(NC(=O)c2nnn(CC(=O)Nc3ccc4c(c3)OCO4)c2N)c(OC)c1 -46.4%
CCOC(=O)C1=C(CC)Nc2ccccc2N=C1NC(=O)CCN1C(=O)C2CCCCC2C1=O (stereo not given) -14.8%
COC(=O)CSC1=C(C#N)C(=O)NC(c2ccccc2)S1 (stereo not given) 38.8%
O=C(Cc1sc(-c2ccccc2Cl)nc1-c1ccccc1)Nc1ccccc1 -49.4%
COc1cc(-c2cc(C(=O)Nc3ccc(O)cc3)c3ccccc3n2)cc(OC)c1OC 6.4%
Cc1cc(C)c(C)c(S(=O)(=O)NCC(=O)NCC2CCCCC2)c1C -8.5%
O=C(COC(=O)Cc1cccs1)Nc1ccc(F)c(F)c1F -10.6%
COC(=O)CN(c1ccc(OC)c(OC)c1)S(C)(=O)=O -16%
COc1ccc(C(c2nnnn2C(C)C)N2CCN(C(=O)c3ccco3)CC2)cc1 (stereo not given) 10.7%
CC(=O)Nc1nc(-c2cccc3ccccc23)cs1 -32.8%
CSc1nc(C)cc(OCCNS(=O)(=O)c2cc(C)ccc2C)n1 -15%
CCSc1nc2ccc(OC)cc2cc1C#N -45.3%
CCOc1cc(C(=O)Nc2ccc([N+](=O)[O-])cn2)cc(OCC)c1OCC -21.2%
CCCCN(C)Cc1cc(=O)oc2ccc3ccccc3c12 -5.4%
Fc1ccc(-n2nnnc2-c2ccccc2Cl)cc1 -26.4%
Cn1nnc2cc(NC(=O)Nc3cccc(C(F)(F)F)c3)ccc21 -5.1%
CCCc1cc(=O)[nH]c(/N=C(\N)Nc2ccccc2)n1 -6.1%
COc1ccccc1NC(=O)Nc1ccc2c(c1)nc(C)n2C -28.8%
O=C1CCc2cc(S(=O)(=O)N3CCN(c4cccc(C(F)(F)F)c4)CC3)ccc2N1 -6.5%
S=C(NCc1ccco1)N1CCN(Cc2ccco2)CC1 -6.3%
NC(CCC(=O)O)C12CC3CC(CC(C3)C1)C2 (stereo not given) -26.1%
O=C(COC(=O)c1cncc(Br)c1)NCCC1=CCCCC1 -8.5%

inhibition, active:
Cc1ccc(S(=O)(=O)NC(C)(C)CSc2nnc(Nc3ccccc3)s2)cc1 64.7%
O=C(Nc1cccc(Cl)c1)C1C2CCC3C(CCC21)C3(Cl)Cl (stereo not given) 73%
CN(C)N(Cc1ccccc1)C(=O)C(O)(c1ccccc1)c1ccccc1 63.1%
CCN(CC)CCn1c(=N)n(CC(O)c2ccco2)c2ccccc21 (stereo not given) 62%
COc1ccc(OC)c(C(=O)NC2CC(C)(C)Cc3c2cnn3-c2ccccc2)c1 (stereo not given) 53.9%
O=C(NCc1nc(-c2ccc(C(F)(F)F)cc2)no1)Nc1cc(Cl)cc(Cl)c1 44.1%
O=C(/C=C/c1cccc(C(F)(F)F)c1)Nc1cccc(C(F)(F)F)c1 75.5%
